Measured values from ChEMBL document CHEMBL3988442, “University of Dundee, Small-Polar-MMV Screening Library” (2021).
For some assays here: Measured potencies and affinities stand elsewhere.

Legend:
Parameters in all cases: scale not given: direction of the effect not stated beside the values
[1] = target: Protein translocase subunit SecA (Escherichia coli (strain K12)) (UniProt P10408); assay: Assay to Identify E. coli SecA ATPase Inhibitors; format: functional; conditions: 30 µM
[2] = target: T1, Ubiquitin-activating enzyme e1, putative (Leishmania donovani (strain BPK282A1)) (UniProt E9BSI1); assay: Leishmania donovani Ubiquitin Activating Enzyme (LdE1); format: functional; conditions: 30 µM
T1 sequence (whole entry): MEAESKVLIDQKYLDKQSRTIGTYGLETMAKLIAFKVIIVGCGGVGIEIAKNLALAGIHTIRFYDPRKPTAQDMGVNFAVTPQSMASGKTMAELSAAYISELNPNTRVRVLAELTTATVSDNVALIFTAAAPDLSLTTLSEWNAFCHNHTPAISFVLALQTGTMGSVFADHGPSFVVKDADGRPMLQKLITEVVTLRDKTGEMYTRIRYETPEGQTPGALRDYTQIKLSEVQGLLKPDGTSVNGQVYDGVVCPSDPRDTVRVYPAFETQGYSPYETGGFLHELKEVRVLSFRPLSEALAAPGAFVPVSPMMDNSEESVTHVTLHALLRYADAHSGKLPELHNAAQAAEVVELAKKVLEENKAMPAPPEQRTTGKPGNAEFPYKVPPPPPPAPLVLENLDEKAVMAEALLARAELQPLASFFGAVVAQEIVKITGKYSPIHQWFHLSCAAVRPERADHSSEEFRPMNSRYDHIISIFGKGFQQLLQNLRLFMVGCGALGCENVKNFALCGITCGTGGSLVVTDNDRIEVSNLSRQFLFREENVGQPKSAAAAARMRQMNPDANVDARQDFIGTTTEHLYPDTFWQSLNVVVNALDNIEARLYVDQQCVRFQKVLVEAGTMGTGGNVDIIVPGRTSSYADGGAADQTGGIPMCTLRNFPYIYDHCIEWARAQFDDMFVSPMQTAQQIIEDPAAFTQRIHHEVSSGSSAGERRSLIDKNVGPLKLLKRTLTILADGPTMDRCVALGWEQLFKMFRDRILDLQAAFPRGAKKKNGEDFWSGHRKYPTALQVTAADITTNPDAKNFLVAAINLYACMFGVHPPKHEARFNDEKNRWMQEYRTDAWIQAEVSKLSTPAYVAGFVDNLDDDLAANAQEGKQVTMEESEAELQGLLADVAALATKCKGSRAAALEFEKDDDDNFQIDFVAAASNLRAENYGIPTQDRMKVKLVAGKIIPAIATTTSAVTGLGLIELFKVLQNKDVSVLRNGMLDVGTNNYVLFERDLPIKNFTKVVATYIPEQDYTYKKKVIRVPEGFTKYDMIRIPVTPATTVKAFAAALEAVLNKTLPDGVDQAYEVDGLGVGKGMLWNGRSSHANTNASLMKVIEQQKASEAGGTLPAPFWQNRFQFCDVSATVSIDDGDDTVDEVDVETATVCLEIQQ

[3] = target: AMP-activated protein kinase, AMPK (Homo sapiens) (UniProt P54646+O43741+P54619+Q9UGJ0+Q9Y478+Q13131+Q9UGI9); assay: AMP-dependent Kinase enzyme assay. An in vitro enzyme assay that detects ADP turnover that is directly proportional to AMPK activity. This uses naive AMPK that is activated during the assay with MK-8722; format: functional; conditions: 30 µM
[4] = target: Sialic acid-binding Ig-like lectin 9 (Homo sapiens) (UniProt Q9Y336); assay: Hs-Siglec9 ALPHAscreen SOP 20170721; conditions: 10 µM
Trypanosoma cruzi = assay: Trypanosoma cruzi phosphomannomutase and mannose-1-phosphate guanylyltransferase assay; format: functional; conditions: 10 µM
[5] = target: T2, Arginase-2, mitochondrial (Homo sapiens) (UniProt P78540); assay: in vitro enzyme assay to detect the production of urea directly proportional to the activity of Arginase II; format: functional; conditions: 33.3 µM; also: in the data most compounds retested in dose-response had high values
T2 sequence (whole entry): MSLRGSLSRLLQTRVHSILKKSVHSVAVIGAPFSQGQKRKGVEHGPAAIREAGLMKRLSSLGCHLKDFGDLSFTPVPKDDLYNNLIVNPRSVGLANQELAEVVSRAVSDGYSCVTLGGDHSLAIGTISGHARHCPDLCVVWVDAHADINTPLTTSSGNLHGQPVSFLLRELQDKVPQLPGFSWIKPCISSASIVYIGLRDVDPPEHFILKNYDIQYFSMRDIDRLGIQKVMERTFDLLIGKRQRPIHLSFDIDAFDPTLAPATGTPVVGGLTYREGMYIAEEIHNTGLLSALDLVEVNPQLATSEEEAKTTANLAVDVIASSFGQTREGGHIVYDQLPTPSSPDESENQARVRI

[6] = target: T3, Proteasome subunit beta (Trypanosoma cruzi) (UniProt O96673); assay: Trypanosoma cruzi proteasome chymotrypsin-like activity (TcProtChymo) assay.; also: in the data most compounds retested in dose-response had high values; format: functional; conditions: 9.37 µM
T3 sequence (whole entry): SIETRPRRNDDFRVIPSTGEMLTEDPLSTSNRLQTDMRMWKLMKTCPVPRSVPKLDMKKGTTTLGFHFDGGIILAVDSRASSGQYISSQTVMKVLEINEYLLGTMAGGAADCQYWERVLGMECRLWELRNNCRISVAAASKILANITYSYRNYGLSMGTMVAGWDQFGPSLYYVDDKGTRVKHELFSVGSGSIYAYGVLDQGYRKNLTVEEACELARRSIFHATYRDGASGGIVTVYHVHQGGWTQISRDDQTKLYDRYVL

Homo sapiens = organism: Homo sapiens; assay: To identify inhibition of the IFN signalling (Jak-Stat) pathway via expression of an eGFP reporter gene under the control of an IFN-stimulated response element (ISRE) containing MxA promoter.; format: functional; conditions: 30 µM
[7] = target: T4, Tyrosyl-tRNA synthetase, putative (Trypanosoma cruzi (strain CL Brener)) (UniProt Q4DSP6); assay: Trypanosoma cruzi tyrosyl tRNA synthetase (TcYRS) _High Tyrosine SOP; format: functional; conditions: 30 µM; also: in the data most compounds retested in dose-response had high values
T4 sequence (whole entry): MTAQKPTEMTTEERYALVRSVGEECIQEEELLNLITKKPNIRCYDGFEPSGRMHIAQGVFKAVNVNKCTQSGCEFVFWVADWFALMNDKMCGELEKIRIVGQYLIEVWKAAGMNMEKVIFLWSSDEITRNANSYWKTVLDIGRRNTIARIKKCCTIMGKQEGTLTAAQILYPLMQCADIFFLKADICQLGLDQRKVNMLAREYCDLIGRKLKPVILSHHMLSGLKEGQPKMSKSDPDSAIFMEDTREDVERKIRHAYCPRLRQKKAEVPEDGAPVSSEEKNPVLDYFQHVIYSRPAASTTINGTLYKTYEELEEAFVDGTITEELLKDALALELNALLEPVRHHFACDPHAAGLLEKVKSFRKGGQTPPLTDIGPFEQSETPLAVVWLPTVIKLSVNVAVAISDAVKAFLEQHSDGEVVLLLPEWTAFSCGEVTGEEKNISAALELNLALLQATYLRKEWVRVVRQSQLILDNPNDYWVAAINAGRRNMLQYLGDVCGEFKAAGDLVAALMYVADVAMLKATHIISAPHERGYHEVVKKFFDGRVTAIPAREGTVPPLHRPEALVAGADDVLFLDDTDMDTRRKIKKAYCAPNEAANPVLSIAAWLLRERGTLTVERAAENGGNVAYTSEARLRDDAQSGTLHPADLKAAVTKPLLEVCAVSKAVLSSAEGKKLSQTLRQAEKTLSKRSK

[8] = target: T4, Tyrosyl-tRNA synthetase, putative (Trypanosoma cruzi (strain CL Brener)); assay: Trypanosoma cruzi tyrosyl tRNA synthetase (TcYRS) SOP; format: functional; conditions: 30 µM
[9] = target: Chromo domain-containing protein 1 (Saccharomyces cerevisiae (strain ATCC 204508 / S288c) (Baker's yeast)) (UniProt P32657); assay: ScCHD-1 Enzyme Inhibition Assay; format: functional; conditions: 30 µM; also: in the data most compounds retested in dose-response had high values
Sequence of Chromo domain-containing protein 1 (Saccharomyces cerevisiae (strain ATCC 204508 / S288c) (Baker's yeast)) (P32657 whole entry, the tested form may be a part): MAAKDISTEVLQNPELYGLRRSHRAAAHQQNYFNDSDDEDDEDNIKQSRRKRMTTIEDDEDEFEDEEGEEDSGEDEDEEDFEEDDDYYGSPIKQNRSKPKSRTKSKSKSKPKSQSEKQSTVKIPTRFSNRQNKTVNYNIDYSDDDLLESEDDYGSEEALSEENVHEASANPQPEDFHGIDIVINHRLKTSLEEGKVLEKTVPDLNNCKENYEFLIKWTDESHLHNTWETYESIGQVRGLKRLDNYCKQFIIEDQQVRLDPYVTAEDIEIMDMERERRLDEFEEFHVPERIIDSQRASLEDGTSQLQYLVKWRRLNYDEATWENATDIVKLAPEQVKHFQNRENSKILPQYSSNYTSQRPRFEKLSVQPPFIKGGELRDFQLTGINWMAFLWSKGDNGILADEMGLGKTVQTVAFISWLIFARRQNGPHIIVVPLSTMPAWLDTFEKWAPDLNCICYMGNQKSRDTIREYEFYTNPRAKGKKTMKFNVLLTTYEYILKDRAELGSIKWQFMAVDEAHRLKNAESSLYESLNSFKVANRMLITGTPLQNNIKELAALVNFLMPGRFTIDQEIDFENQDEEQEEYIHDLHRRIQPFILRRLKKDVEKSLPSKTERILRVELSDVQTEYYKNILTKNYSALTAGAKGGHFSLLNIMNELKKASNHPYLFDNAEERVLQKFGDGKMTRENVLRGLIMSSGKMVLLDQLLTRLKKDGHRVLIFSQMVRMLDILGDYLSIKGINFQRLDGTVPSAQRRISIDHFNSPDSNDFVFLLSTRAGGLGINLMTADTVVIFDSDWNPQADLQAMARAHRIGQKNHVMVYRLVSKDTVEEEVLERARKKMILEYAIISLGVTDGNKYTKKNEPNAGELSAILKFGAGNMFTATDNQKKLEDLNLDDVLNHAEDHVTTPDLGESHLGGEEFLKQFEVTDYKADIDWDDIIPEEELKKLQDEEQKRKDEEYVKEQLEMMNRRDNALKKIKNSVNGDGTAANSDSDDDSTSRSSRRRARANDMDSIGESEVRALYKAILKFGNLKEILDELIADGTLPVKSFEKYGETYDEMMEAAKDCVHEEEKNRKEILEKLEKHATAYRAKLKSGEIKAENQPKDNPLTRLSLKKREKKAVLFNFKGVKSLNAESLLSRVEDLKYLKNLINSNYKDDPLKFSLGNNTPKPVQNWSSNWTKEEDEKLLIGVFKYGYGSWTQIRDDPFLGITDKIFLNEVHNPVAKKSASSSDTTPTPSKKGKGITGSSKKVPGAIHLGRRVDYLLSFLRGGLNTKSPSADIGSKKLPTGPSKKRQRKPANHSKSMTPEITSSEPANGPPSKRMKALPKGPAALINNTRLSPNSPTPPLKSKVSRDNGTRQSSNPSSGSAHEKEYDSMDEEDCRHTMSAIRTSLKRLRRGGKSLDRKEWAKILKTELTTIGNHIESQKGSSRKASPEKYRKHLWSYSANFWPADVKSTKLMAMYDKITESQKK

Sequence of Sialic acid-binding Ig-like lectin 9 (Homo sapiens) (Q9Y336 whole entry): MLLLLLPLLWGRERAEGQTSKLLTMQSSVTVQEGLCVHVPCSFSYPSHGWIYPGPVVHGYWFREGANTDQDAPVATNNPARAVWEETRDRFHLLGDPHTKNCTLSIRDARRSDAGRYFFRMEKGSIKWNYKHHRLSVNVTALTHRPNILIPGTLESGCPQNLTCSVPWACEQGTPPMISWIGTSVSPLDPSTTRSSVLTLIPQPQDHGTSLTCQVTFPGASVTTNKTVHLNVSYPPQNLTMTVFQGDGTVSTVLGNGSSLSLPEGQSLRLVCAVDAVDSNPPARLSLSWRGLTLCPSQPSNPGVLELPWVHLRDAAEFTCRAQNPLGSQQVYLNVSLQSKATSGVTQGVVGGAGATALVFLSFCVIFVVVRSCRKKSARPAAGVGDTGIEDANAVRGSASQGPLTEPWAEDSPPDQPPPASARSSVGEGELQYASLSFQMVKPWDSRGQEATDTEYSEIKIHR
Sequence of Protein translocase subunit SecA (Escherichia coli (strain K12)) (P10408 whole entry): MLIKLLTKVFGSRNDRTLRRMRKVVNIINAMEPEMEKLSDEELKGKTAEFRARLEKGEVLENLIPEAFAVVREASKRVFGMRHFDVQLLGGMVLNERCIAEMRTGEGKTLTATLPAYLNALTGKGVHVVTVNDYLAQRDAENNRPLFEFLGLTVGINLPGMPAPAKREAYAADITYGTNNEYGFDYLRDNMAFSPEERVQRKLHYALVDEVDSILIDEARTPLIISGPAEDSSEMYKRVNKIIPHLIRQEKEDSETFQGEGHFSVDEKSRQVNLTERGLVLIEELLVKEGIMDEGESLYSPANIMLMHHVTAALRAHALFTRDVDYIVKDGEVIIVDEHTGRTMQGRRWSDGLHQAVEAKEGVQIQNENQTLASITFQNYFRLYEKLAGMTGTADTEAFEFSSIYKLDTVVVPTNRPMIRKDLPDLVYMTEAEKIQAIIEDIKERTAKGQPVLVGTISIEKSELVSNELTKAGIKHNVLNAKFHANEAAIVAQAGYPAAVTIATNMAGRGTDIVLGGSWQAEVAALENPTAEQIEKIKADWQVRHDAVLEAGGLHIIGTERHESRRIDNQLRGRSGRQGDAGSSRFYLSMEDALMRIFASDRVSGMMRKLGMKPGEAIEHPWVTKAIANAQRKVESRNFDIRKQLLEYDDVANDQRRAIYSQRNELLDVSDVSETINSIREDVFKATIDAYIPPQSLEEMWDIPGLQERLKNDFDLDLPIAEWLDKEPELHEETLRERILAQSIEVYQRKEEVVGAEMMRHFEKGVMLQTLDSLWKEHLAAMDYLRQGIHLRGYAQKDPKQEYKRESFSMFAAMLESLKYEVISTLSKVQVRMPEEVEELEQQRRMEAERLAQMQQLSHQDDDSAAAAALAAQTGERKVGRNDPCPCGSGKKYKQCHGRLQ

Compound	Percent Effect [1]	Percent Effect [2]	Percent Effect [3]	Percent Effect [4]	Percent Effect (Trypanosoma cruzi)	Percent Effect [5]	Percent Effect [6]	Percent Effect (Homo sapiens)	Percent Effect [7]	Percent Effect [8]	Percent Effect [9]
COc1cccc(CN2CCOC(Cn3nc(C)cc3C)C2)c1 (configuration not stated)	-1.25%	2.7%	25.1%	-0.918%	-4.88%	1.67%	18.2%	-11.1%	7.92%	15.8%	8.67%
Cn1cnnc1S(=O)(=O)C1CCN(S(=O)(=O)c2ccc(F)c(Cl)c2)CC1	-0.452%	-5.48%	9.53%	-2.11%	-1.37%	1.36%	7.1%	8.21%	-1.07%	0%	-1.74%
CNC(=O)[C@@]12CCO[C@@H]1CCN(Cc1scnc1C)C2	3.6%	7.79%	9.91%	-13.5%	-7.4%	7.1%	20.4%	5.25%	5.29%	6.41%	-8.35%
CCc1nnc2n1CCN(Cc1ccc(C(=O)N3CCCC3)cc1)C2	-2.96%	13.5%	2.51%	-7.2%	-2.69%	-4.25%	12.8%	17.1%	6.93%	15.8%	-4.5%
CCC(CNC(=O)c1ccc(Br)o1)N1CCc2ccccc2C1 (configuration not stated)	-2.45%	-2.7%	-0.754%	2.18%	2.51%	-2.38%	10.9%	11.9%	0.529%	-4.88%	-2.21%
N#CC1(C(=O)NCCCNc2ccc(C(F)(F)F)cn2)CCCC1	0.186%	-2.63%	6.89%	5.29%	0.376%	1.53%	7.18%	23%	2.45%	4.88%	-0.995%
CCOc1ccnc(N2CCN(C(=O)c3cn[nH]c3CC)CC2)n1	-3.25%	15.2%	-3.34%	7.76%	0.472%	-0.38%	-1.23%	18.9%	7.39%	24.1%	-4.33%
COc1cccc(CNc2c(C)cnc3c2c(=O)n(C)c(=O)n3C)c1	-2.5%	16.4%	-3.93%	-14.8%	2.35%	0.909%	15.4%	21.6%	3.23%	20%	-6.85%
Cc1noc(C)c1CN1CCN(C(=O)Cn2cncn2)CC1	-5.62%	5.41%	-0.877%	5%	2.83%	3.72%	-5.24%	-2.96%	2.15%	11.1%	-4.36%
NC(=O)c1ccc(CN2CCCC(N3CCCC3)C2)cc1 (configuration not stated)	-3.01%	18.9%	-3.31%	-0.296%	2.54%	5%	23.8%	-1.33%	7.92%	15.8%	-6.1%
Cc1cnc2n(c1=O)CC(C(=O)NC1CC1)CS2 (configuration not stated)	-4.55%	-21.9%	-9.15%	-1.37%	0.979%	4.54%	6.21%	1.36%	2.15%	0%	-5.19%
CN(C)CCN1CCC2(CC1)CN(c1cccnc1)C(=O)CO2	-2.58%	10.8%	0.668%	-8.57%	-5.18%	2.23%	24.4%	12.1%	4.32%	10.3%	-2.65%
COC(=O)CCNC(=O)c1ccoc1CN1c2ccccc2CC1C (configuration not stated)	-4.57%	0%	6.85%	8.39%	1.98%	-18.4%	19.9%	9.3%	6.25%	3.7%	-2.6%
Cc1ccc(C(=O)N2CCN(S(C)(=O)=O)CC2)cc1N1CCNC1=O	-5.92%	8%	3.73%	15.8%	2.24%	5.73%	15.5%	16.6%	6.01%	11.1%	-6.07%
CCC(=O)N1CCc2nc3cc(OC)c(OC)cc3c(=O)n2CC1	-8.64%	9.46%	-6.48%	12.5%	5.34%	-1.62%	8.58%	6.53%	2.15%	11.7%	-28.2%
CS(=O)(=O)CCNC(=O)C1(c2cccc(Cl)c2)CCCCC1	-7.1%	-1.39%	0.793%	-3.56%	-1.46%	-2.65%	6.14%	13.7%	-4.21%	-7.69%	-0.434%
COc1ccc(CC(=O)N2CCCN(c3ccc(C#N)cc3)CC2)cc1	-3.96%	-5.26%	8.87%	-0.428%	-5.75%	-8.28%	11.8%	-1.35%	-3.19%	2.6%	-7.99%
Cc1cccc2c1cnn2CCCNC(=O)C(C)C	-4.75%	13%	0.24%	14.3%	7.96%	-5.52%	6.16%	5.24%	5.38%	11.1%	-0.927%
CCn1ccnc1CN1CCCN(C(=O)c2sccc2C#N)CC1	-2.7%	-2.53%	1.18%	1.09%	0.472%	1.52%	-4.01%	-12.1%	6.4%	8.86%	0.721%
N#Cc1ncn(CCC(=O)Nc2ccc(Cl)cc2F)n1	1.65%	8.22%	-0.288%	4.01%	1.39%	-1.6%	18.4%	30.7%	11.5%	21%	-1.18%
COc1ccc(CCC(=O)N2CCCC2Cn2cc(C)cn2)cc1F (configuration not stated)	-2.77%	0%	9.15%	2.46%	1.27%	4%	-2.67%	-9.57%	1.91%	2.35%	-12.9%
Cn1cc(Cl)cc1C(=O)N1CCCN(Cc2cccs2)CC1	-2.72%	-10.5%	7.51%	-1.79%	1.32%	1.53%	-1.34%	-3.88%	4.41%	0%	7.24%
